An excerpt weighted towards active compounds, which were near 2.4% of everything screened.
Platelet DG rel – inhibitors of platelet dense granule secretion, primary screen, cell-based, MLPCN, human platelets; human platelet-rich plasma, SFLLRN dense granule ATP release, luminescence; inhibition, %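 (compounds screened at 7.5 µM in platelet-rich plasma)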; 300,000 tested, 0.22% active; AID 1663, 2009;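 active means mean replicate score, as percent of positive control, at or above 50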
SENP8 block-1 – SENP8 protease inhibitors, primary screen, biochemical, luminescence. purified SENP8, Z-RLRGG-aminoluciferin cleavage. inhibition, % at 10 µM. 330,000 tested, 1.2% active; in the data active means inhibition above about 50%
Target sequence (Q96LD8 whole entry, looked up): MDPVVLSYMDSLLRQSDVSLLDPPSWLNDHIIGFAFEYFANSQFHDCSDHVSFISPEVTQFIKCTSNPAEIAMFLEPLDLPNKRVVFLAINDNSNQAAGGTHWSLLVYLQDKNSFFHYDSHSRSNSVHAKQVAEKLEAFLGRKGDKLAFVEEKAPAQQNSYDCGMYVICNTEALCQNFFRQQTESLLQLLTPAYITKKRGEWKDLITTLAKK
SENP8 block-2 – human SENP8 protease inhibitors, primary screen, biochemical, fluorescence, Nedd8 protein substrate, uHTS; AID 602440, 2012; inhibition, % at 20 µM; 360,000 tested, 0.64% active; recombinant SENP8; in the data active means inhibition mostly above about 40%, no sharp cut-off; inactive means mostly below about 27%
SENP6 block – SENP6 protease inhibitors, primary screen, biochemical, luminescence, uHTS. inhibition, % at 10 µM. AID 2599, 2010. 330,000 tested, 1.8% active. Sentrin-specific protease 6 (Homo sapiens), Q9GZR1. Recombinant SENP6 catalytic domain, aminoluciferin luminescence;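 active means inhibition above about 50% at the single tested dose, limit read from the data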
SENP7 block – SENP7 protease inhibitors, primary screen, biochemical, luminescence, uHTS. Sentrin-specific protease 7 (Homo sapiens), Q9BQF6. inhibition, % at 5 µM. AID 434973, 2010. 330,000 tested, 1.5% active. recombinant SENP7, Z-RLRGG-aminoluciferin luminescence, 40 min;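 active means inhibition above about 50% at the single test dose, limit read from the data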
Target sequence (Q9BQF6 706-1050 limits assumed): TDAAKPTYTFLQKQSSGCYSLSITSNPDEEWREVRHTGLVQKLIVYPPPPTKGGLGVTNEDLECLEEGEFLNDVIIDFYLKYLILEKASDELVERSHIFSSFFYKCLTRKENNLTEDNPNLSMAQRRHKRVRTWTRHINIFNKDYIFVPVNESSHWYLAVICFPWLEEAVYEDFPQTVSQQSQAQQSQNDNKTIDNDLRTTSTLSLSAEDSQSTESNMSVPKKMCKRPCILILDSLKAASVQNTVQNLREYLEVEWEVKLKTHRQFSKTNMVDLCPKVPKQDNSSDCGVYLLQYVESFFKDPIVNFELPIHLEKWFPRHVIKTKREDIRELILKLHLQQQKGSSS
SENP8 conf – SENP8 protease inhibitors, retest, confirmation, biochemical, luminescence, single concentration. shares compounds with SENP7 block. Recombinant SENP8, Z-RLRGG-aminoluciferin luminescence, 60 min. inhibition, % at 12.5 µM. 6,200 tested, 40% active. AID 488912, 2010;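 active means mean inhibition across replicates above about 50%, limit read from the data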
SENP6 confirm – SENP6 protease inhibitors, confirmation, biochemical, luminescence, single concentration. shares compounds with SENP7 block. recombinant SENP6, Z-RLRGG-aminoluciferin luminescence. inhibition, % at 12.5 µM. 6,200 tested, 58% active. AID 488915, 2010
SENP7 conf – SENP7 protease inhibitors, retest, confirmation, biochemical, luminescence, single concentration | shares compounds with SENP7 block | recombinant SENP7, Z-RLRGG-aminoluciferin luminescence, 40 min | inhibition, % at 12.5 µM | 6,200 tested, 69% active | AID 488917, 2010
Casp3 SENP sel – caspase-3 protease inhibitors, confirmation, selectivity assay for SENP inhibitor project, biochemical, single concentration; shares compounds with SENP7 block; purified caspase-3, Z-DEVD-aminoluciferin luminescence, 60 min; inhibition, % at 12.5 µM; 6,200 tested, 60% active;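 active means mean inhibition above about 50%, limit read from the data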
SENP luc ctr – interferes with luciferase luminescence in SENP counter-screen; AID 488919; shares compounds with SENP7 block; Pre-incubated SENP8/Z-RLRGG-aminoluciferin, luciferase luminescence interference; inhibition, % at 12.5 µM; 6,200 tested, 39% active;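 active means mean inhibition above about 50% when retested at one dose, limit read from the data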
Of the large screens only hits and unclear results are named; the others gave an inactive call (follow-up assays come after a bar, where shown).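 How the source made its calls, unless noted: active means mean inhibition above about 50% in the one-dose retest (limit read from the data); inactive means the rest.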

CCOC(=O)[C@]12CCCC=C1N(CCc1ccc(OC)c(OC)c1)C(=O)[C@H](CC(=O)NCc1ccc(C)o1)C2	none (no result: Platelet DG rel, SENP8 block-1, SENP6 block, SENP7 block)
COc1ccc(/C=C2\SC(=S)N(CC(=O)N3CCN(C)CC3)C2=O)cc1	none
Cc1cccc(NC2=NCC(=O)N2Cc2cccs2)c1	none
CC1CCN(c2ccc(-c3cccs3)nn2)CC1	SENP8 block-1 94, SENP6 block 99, SENP7 block 96 | SENP8 conf 64 | SENP6 confirm 96 | SENP7 conf 102 | Casp3 SENP sel 94 | SENP luc ctr inactive
CN(Cc1ccccc1)C(=O)COC(=O)CCC(=O)c1ccc(F)cc1	none (no result: Platelet DG rel)
COC(=O)c1c(NC(=O)c2ccc(C)o2)sc2c1CCCCC2	none
Cc1cccc(NC(=O)c2ccc3c(Cl)c4c(nc3c2)CCCC4)n1	SENP7 block 87.0 | SENP8 conf inactive | SENP6 confirm inactive | SENP7 conf inactive | Casp3 SENP sel inactive | SENP luc ctr inactive
CC(=O)N1CCc2cc(S(=O)(=O)NCC(=O)NCc3ccc(F)cc3)ccc21	none
O=c1c2c(nc3c(-c4ccc(Cl)cc4)c[nH]n13)CCCC2	none
O=C(/C=C/Nc1ccc(Oc2ccccc2)cc1)c1ccco1	Platelet DG rel 53.4, SENP8 block-1 95.2, SENP6 block 94.9, SENP7 block 97.7 | SENP8 conf inactive | SENP6 confirm 98.5 | SENP7 conf 102.2 | Casp3 SENP sel 95.0 | SENP luc ctr inactive
Cc1csc(N/N=C/c2ccc([N+](=O)[O-])cc2)n1	none
O=C(Nc1ccc(Cl)cn1)c1ccc2c(Cl)c3c(nc2c1)CCC3	SENP7 block 71.3 | SENP8 conf inactive | SENP6 confirm inactive | SENP7 conf inactive | Casp3 SENP sel inactive | SENP luc ctr inactive
CCOc1ccc(CCNC(=O)c2cn(C)c3ccc(S(=O)(=O)N4CCOCC4)cc3c2=O)cc1OCC	none
Cc1ccc2c(c1)COc1c3ccc(C(=O)NC(C)C)cc3nn1-2	none
Fc1ccc(Nc2ccc3ccccc3n2)c(F)c1	SENP8 block-1 95, SENP6 block 95, SENP7 block 99 | SENP8 conf 98 | SENP6 confirm 99 | SENP7 conf 103 | Casp3 SENP sel 95 | SENP luc ctr 93
COc1ccccc1CNC(=O)Cn1cc(Br)ccc1=O	none
c1csc(-c2ccc(N3CCOCC3)nn2)c1	SENP6 block 54.0, SENP7 block 66.8 | SENP8 conf 56.9 | SENP6 confirm 55.6 | SENP7 conf 86.1 | Casp3 SENP sel 87.7 | SENP luc ctr 63.3
O=c1c2ccccc2sn1-c1ccc(F)cc1	SENP8 block-1 74, SENP6 block 82 (no result: Platelet DG rel) | SENP8 conf 84 | SENP6 confirm 84 | SENP7 conf 96 | Casp3 SENP sel 91 | SENP luc ctr 84
Cc1nc(NC(=O)c2ccccc2O)sc1C	SENP7 block 54 | SENP8 conf inactive | SENP6 confirm inactive | SENP7 conf inactive | Casp3 SENP sel inactive | SENP luc ctr inactive
COc1ccc2cc(C(c3nnnn3C3CCCC3)N3CCOCC3)c3nnnn3c2c1 (configuration not stated)	none
CNC(=O)c1ccc2cc(OC)c(OC)cc2c1	none (no result: Platelet DG rel, SENP8 block-1, SENP6 block, SENP7 block)
S=C(Nc1ccccn1)c1ccccn1	SENP8 block-1 67.9, SENP7 block 83.8 | SENP8 conf 53.4 | SENP6 confirm 76.3 | SENP7 conf 93.5 | Casp3 SENP sel 85.6 | SENP luc ctr inactive
CC(=O)c1ccc(NC(=O)CC2Nc3cccc4cccc(c34)NC2=O)cc1 (configuration not stated)	SENP8 block-1 50.3, SENP6 block 88.5, SENP7 block 56.3 | SENP8 conf inactive | SENP6 confirm inactive | SENP7 conf inactive | Casp3 SENP sel inactive | SENP luc ctr inactive
CC1=NN(c2ccccc2)C(=O)/C1=C/C=C/C=C/N(C)C	none
COc1ccc([C@H]2Cc3cc(O)cc(O)c3C(=O)O2)cc1O	SENP8 block-1 88.3, SENP6 block 94.5, SENP7 block 89.7 (no result: Platelet DG rel) | SENP8 conf 89.0 | SENP6 confirm 87.9 | SENP7 conf 97.8 | Casp3 SENP sel 89.5 | SENP luc ctr 91.3
Cc1cc(NS(=O)(=O)c2ccc(NC(=O)Nc3ccc4c(c3)OCO4)cc2)no1	SENP6 block 67 | SENP8 conf 55 | SENP6 confirm 51 | SENP7 conf 82 | Casp3 SENP sel 76 | SENP luc ctr inactive
C=CCNC(=O)c1ccc2c3n(nc2c1)-c1ccccc1CO3	SENP8 block-1 77.1, SENP6 block 79.9, SENP7 block 74.8 | SENP8 conf 75.5 | SENP6 confirm 74.8 | SENP7 conf 94.3 | Casp3 SENP sel 89.8 | SENP luc ctr 82.0
Cc1cc(C(=O)COC(=O)c2ccc(O)cc2)c(C)n1Cc1ccco1	none
CSc1nc(N)nc2c1ncn2C1OC(CO)CC1O (configuration not stated)	none (no result: Platelet DG rel, SENP8 block-1, SENP6 block, SENP7 block)
COc1cccc(/C=N/Nc2ncnc(N)c2[N+](=O)[O-])c1OC	SENP6 block 68.3, SENP7 block 71.9 | SENP8 conf inactive | SENP6 confirm inactive | SENP7 conf 64.4 | Casp3 SENP sel 77.0 | SENP luc ctr inactive
Cc1nc(NC(=O)c2ccccc2)sc1C	SENP8 block-1 78, SENP6 block 90, SENP7 block 92 | SENP8 conf 90 | SENP6 confirm 91 | SENP7 conf 100 | Casp3 SENP sel 95 | SENP luc ctr 89
CCOc1ccc(/C=N/Nc2ccccn2)cc1	SENP8 block-1 91, SENP6 block 84, SENP7 block 95 | SENP8 conf 63 | SENP6 confirm 94 | SENP7 conf 102 | Casp3 SENP sel 65 | SENP luc ctr inactive
O=C(OCC(=O)N1N=C(c2ccc(Cl)cc2)CC1c1ccco1)c1cccnc1 (configuration not stated)	none (no result: Platelet DG rel)
